A number with no mark means an inactive call.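 The calls were made as follows: active = compounds whose dose series gives a full or clear partial fitted curve of increased nuclear translocation; inconclusive = weak partial curve or effect only at the top dose; inactive = no dose-dependent translocation response.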
Potency is read from the fitted curve at half-maximal effect.

In the assay the target is Glucocorticoid receptor (Homo sapiens) (UniProt P04150). Kind of assay: GR-GFP Redistribution (AID 450). Conditions: U2OS GR-GFP nuclear translocation, laser cytometry, 2 h; series mostly up to 20.6 µM.
Glucocorticoid receptor (Homo sapiens), sequence (P04150 whole entry, looked up): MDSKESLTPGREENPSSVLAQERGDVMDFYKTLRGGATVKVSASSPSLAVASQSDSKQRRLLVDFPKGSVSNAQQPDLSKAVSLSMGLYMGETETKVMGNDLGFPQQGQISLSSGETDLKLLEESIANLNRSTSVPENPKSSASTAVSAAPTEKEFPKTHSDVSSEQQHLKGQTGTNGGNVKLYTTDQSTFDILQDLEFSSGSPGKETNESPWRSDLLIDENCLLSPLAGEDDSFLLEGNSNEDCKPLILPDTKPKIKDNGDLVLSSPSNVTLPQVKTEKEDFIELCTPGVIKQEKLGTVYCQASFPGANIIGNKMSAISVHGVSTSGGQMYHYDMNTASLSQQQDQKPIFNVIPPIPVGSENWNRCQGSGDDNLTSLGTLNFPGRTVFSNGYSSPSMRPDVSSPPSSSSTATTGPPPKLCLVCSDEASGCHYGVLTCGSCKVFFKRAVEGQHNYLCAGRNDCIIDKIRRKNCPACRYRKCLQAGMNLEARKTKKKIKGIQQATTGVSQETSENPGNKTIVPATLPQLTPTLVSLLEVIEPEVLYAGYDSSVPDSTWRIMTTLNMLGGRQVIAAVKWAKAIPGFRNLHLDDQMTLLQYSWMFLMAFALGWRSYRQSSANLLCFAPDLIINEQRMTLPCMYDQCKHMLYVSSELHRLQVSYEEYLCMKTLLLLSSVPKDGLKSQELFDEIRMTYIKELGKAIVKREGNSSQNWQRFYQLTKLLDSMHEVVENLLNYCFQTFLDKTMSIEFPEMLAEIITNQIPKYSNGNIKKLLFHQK
For `O=C1C2ON(c3ccccc3)C(c3cccnc3)C2C(=O)N1c1ccccc1` (centres undefined), the Potency was more than 20.6 µM.

Turning to `COc1ccc(-c2oc3ncn4nc(Cc5ccccc5)nc4c3c2-c2ccc(OC)cc2)cc1`, the Potency was more than 20.6 µM.

For `O=C(O)c1cc2sccc2s1`, the Potency is more than 20.6 µM.

`Cc1cccc(N2C(=O)CC(N3CCN(Cc4ccc(Cl)cc4)CC3)C2=O)c1` (centres undefined): the Potency is more than 20.6 µM.

For the molecule `COCCN(Cc1ccccc1)P(=O)(O)c1ccccc1OCC(=O)O`, the Potency was more than 20.6 µM.

As to `S=c1[nH]nc(-c2ccco2)n1Cc1ccccc1`, the Potency was more than 20.6 µM.

With `CCOC(=O)c1c(C)n(C)c2ccc(OC)c(NC(=O)CN3CCCCC3)c12`, the Potency is more than 20.6 µM.

Turning to `C=CCN1C(=O)CC(C(=O)NC)SC1=Nc1ccc(C(=O)OCC)cc1` (centres undefined), the Potency was more than 20.6 µM.

For the molecule `CC(=O)Nc1ccc(OC(=O)CC2SC(=O)NC2=O)cc1` (centres undefined), the Potency is more than 20.6 µM.

Consider `CCSc1nnc(N(CCC(=O)O)CCC(=O)O)s1`, for which the Potency is more than 20.6 µM.

Take `CCSc1nc(O)c(C2OC(=O)c3c2ccc(OC)c3OC)c(=O)n1-c1ccccc1` (centres undefined): the Potency is more than 20.6 µM.

Regarding `COc1ccc(C(O)C(CN2CCOCC2)c2ccccc2)cc1` (centres undefined), the Potency was more than 20.6 µM.

As for `O=S(=O)(O)c1nc2ccccc2n1Cc1ccc(Cl)cc1Cl`, the Potency was more than 20.6 µM.

As for `CCO/C(C)=N/n1c2nc3ccccc3nc2c2c(=O)n(CC(C)C)c(C)nc21`, the Potency was more than 20.6 µM.

As to `COc1cccc(C2/C(=C(\O)c3ccc4c(c3)OCCO4)C(=O)C(=O)N2CCCN(C)C)c1OC` (centres undefined), the Potency was more than 20.6 µM.

Turning to `CCC1CC2(C)NC(=O)c3c(sc4c3CC(C)(C)OC4)N2C1=O` (centres undefined), the Potency is more than 20.6 µM.

As to `CCOC(=O)/C(C#N)=C1/SC(CCO)C(=O)N1c1ccccc1` (centres undefined), the Potency is more than 20.6 µM.

With `O=C(O)c1cnn2c(C(F)(F)F)cc(-c3ccco3)nc12`, the Potency is more than 20.6 µM.

Consider `COC(=O)c1c(-n2cnnn2)sc(C)c1C`, for which the Potency was more than 20.6 µM.

Consider `C=CCNc1nc(NCc2ccccc2)c(C#N)c2c1CN(C)CC2`, for which the Potency is more than 20.6 µM.

As to `Cc1nc2ccccc2cc1O`, the Potency is more than 20.6 µM.

Regarding `Nc1nnnn1/N=C/c1cccc(Oc2ccccc2)c1`, the Potency is more than 20.6 µM.

Regarding `CCCCC(C(=O)O)C(C)CC(=O)Nc1cccc(C(=O)O)c1` (centres undefined), the Potency was more than 20.6 µM.

For the molecule `CCOC(=O)C1=C(C(C)=O)C(c2cccnc2)C(C#N)=C(N)O1` (centres undefined), the Potency was more than 20.6 µM.

For `O=C(NCCOCCOCCNC(=O)c1cccnc1)c1cccnc1`, the Potency was more than 20.6 µM.

As for `CCOc1ccccc1N1CCN(c2nc3ccccc3nc2C(C#N)C(=O)OC)CC1` (centres undefined), the Potency was more than 20.6 µM.

As to `CCn1nc(NC(=O)c2cccnc2)c2cc3ccccc3nc21`, the Potency was more than 20.6 µM.

On to `Cc1[nH]nc2cn[nH]c12`, for which the Potency is more than 20.6 µM.

As to `Cc1cc(C)n(-c2c(F)c(F)c(CN3CCCCC3)c(F)c2F)n1`, the Potency was more than 20.6 µM.

In the case of `CN(C)CCNC(=O)C12CC3(C)CC(C)(CC(C)(C3)C1)C2`, the Potency was more than 20.6 µM.

For the molecule `CC(=O)Nc1cc2c(cc1Br)OCCO2`, the Potency is more than 20.6 µM.

On to `c1ccc(CSc2nnc(SCc3ccccn3)s2)nc1`, for which the Potency was more than 20.6 µM.

Regarding `Cc1ccc(C(=O)C2=C(O)C(=O)N(c3ncccn3)C2c2cccc(Cl)c2)o1` (centres undefined), the Potency is more than 20.6 µM.

On to `Cc1ccc(NC(=O)c2cc(N3CCOCC3)nc3ccccc23)cc1`, for which the Potency is more than 20.6 µM.

`CC(=O)Oc1ccc2c(C)cc(=O)[nH]c2c1`: the Potency was more than 20.6 µM.

Regarding `CCOC(=O)CCc1c(C)c(C#N)c2nc3ccccc3n2c1-n1ccnc1`, the Potency was more than 20.6 µM.

With `C=CCn1c(SCc2c(F)c(F)c(F)c(F)c2F)nc(O)cc1=O`, the Potency was more than 20.6 µM.

Take `Cn1c(/C(C#N)=C/Nc2ccccn2)nc2ccccc21`: the Potency was more than 20.6 µM.

`Nc1ccc2oc3ncccc3c(=O)c2c1`: the Potency was more than 20.6 µM.

These data come from PubChem BioAssay (NCATS).
